FMDV inh: antivirals against foot and mouth disease virus | Potency, µM (titrated, usually from 57.9 µM), inactives show top-dose activity change, negative = inhibition, most hits filed as inhibitors | 410,000 tested, 1.2% active | FMDV antiviral cell-based qHTS; calls by dose curve; tested in HEK293T cells; also: read-out not given here; potency is read from the fitted curve at half-maximal effect; % is scaled to controls: 0 for no effect and ±100 for the full control effect; nearly all actives have a fitted effect of over 45% in size
Marburg entry inh: Marburg virus entry inhibition; Marburg virus pseudotyped entry inhibition, cell reporter; Potency, µM (series often up to 37.8 µM), for the others: top-dose activity change, negative = inhibition, most hits filed as inhibitors; 300,000 tested, 1.8% active; AID 540276; calls by dose curve; tested in HEK293 cells; also: potency is read from the fitted curve at half-maximal effect; % is scaled to controls: 0 for no effect and ±100 for the full control effect
LASV entry inh: Lassa virus entry inhibition; AID 540256; 300,000 tested, 1.2% active; Lassa virus pseudotype entry inhibition, cell reporter; Potency, µM (series often up to 37.9 µM), inactives show top-dose activity change, negative = inhibition, most hits filed as inhibitors; calls by dose curve; tested in HEK293 cells; also: potency is read from the fitted curve at half-maximal effect; % is scaled to controls: 0 for no effect and ±100 for the full control effect; nearly all actives have a fitted effect of over 50% in size
Cycloheximide cs: counter-screen hit for Shiga toxin inhibitors, cycloheximide; cell reporter, cycloheximide protein synthesis inhibition counterscreen; max response, %; 300,000 tested, 12% active; AID 2314; in the data active = max response mostly above about 13%, no sharp cut-off; inactive = mostly below about 14%; also: read at 38.3 µM for the half of the compounds with a filed dose; 0% is about no effect
HCV inhibitor: blocks hepatitis C virus. Huh7.5.1 HCVcc-Cre infection, luciferase reporter, 44 h. Potency, µM (doses to about 41.8 µM), for inactives: at the highest dose activity change, negative = inhibition, hits mostly inhibitors. 340,000 tested, 3.4% active; active = well fitted inhibition curve with a large enough effect; inconclusive = small, poorly fitted or top-dose-only effect, or another doubt; inactive = no such curve, though single readings can be large or run the other way; also: potency is read from the fitted curve at half-maximal effect; % is scaled to controls: 0 for no effect and ±100 for the full control effect
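Reporter virus HCVcc-Cre (~0.5 moi) infects cells exposed to compound; seeding density 1,000 cells/well with 4 h settling beforehand. Luminescence, 15 sec read, taken 44 h post-infection following a 15 min RT substrate incubation.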
Shiga inhibitor: inhibitors of Shiga toxin in Vero cells. Vero cells, Shiga toxin protein synthesis inhibition reporter. inhibition, % at 38.7 µM. 290,000 tested, 9.2% active; in the data active = inhibition mostly above about 28%, no sharp cut-off; inactive = mostly below about 43%; also: 0% is about no effect
* marks the source's active call; other numbers are inactive results; u = inconclusive; x = no result given; [ ] = remark or other dose. Sampled rows, rich in hits. Any-hit rate of the full collection: about 13%.

SMILES	FMDV inh	Marburg entry inh	LASV entry inh	Cycloheximide cs	HCV inhibitor	Shiga inhibitor
CCOC(=O)C1CCCN(C(=O)CNC(=O)c2nn(-c3ccc(OC)c(Cl)c3)c(=O)c3ccccc23)C1 (configuration not stated)	-9%	-22%[46.1 µM]	u	15	-21%	16
Nc1cccc2c1C(=O)N(CCOc1ccc(F)cc1)C2=O	21%	u	u	54*	23%	140*
CC(C)CCOc1ccc(/C=N/N2C(=O)CSC2=S)cc1	-1%	-1%[46.1 µM]	12%[46.1 µM]	-3	3%	-13
O=C(Nc1ccc([N+](=O)[O-])cn1)c1cccnc1	15%	5%	2%	-2	17%	x
CCOc1ccc(NS(=O)(=O)c2cccc(C(=O)NCC3(N(C)C)CCCCC3)c2)cc1	2%	11µM*	u	x	u	x
O=C(Cn1c(=O)n(Cc2ccco2)c(=O)c2c3c(sc21)CCCC3)Nc1ccccc1	-15%	u	-7%	10	u	-8
COc1cc2cc(/C=C/C(=O)c3ccco3)c(Cl)nc2cc1OC	-13%	u	-7%	16	-23%	68*
COc1ccc(C(=O)O/N=C(\N)c2ccccn2)cc1	2µM*	u	u	-11	4%	-29
CCN(CC)c1ccc2cc(-c3nnc(-c4cccc(Cl)c4)o3)c(=O)oc2c1	36%	x	7%[46.1 µM]	x	x	x
COc1ccccc1/C=C/c1nc(C#N)c(NCCc2ccccc2)o1	-6%	3%[46.1 µM]	9%[46.1 µM]	x	x	x
COc1ccc(CCC(=O)NCCc2ccc(Cl)cc2)cc1	4%	3%[46.1 µM]	-14%	-4	-17%	-17
CN(C)c1ccc(NC(=O)/C=C/c2ccccc2Cl)cc1	0%	-12%	-12%	32*	u	80*
Cc1ccc(/C=C/c2ccc3cccc(O)c3n2)s1	21%	u	u	58*	u	95*
COc1ccccc1-c1cc(C(=O)N2CCOCC2)no1	28%	u	7%[46.1 µM]	29*	-16%	89*
COc1nc(Nc2ccc([N+](=O)[O-])cc2)nc(NC2CCCCC2)n1	-13%	u	u	43*	u	78*
CCOc1ccc(C(=O)NCC(=O)OCCCOC(=O)CNC(=O)c2ccc(OCC)cc2)cc1	-8%	17%	-1%	11	7%	-27
COc1ccc(-n2nnc3c(=O)n(Cc4cc(C)ccc4C)cnc32)cc1	6%	-23%	1.2µM*	3	u	25
CCOCCCNC(=O)C(c1ccccc1)N(Cc1ccc2c(c1)OCO2)C(=O)c1ccc(NC(C)=O)cc1 (configuration not stated)	-6%	u	u	x	x	x
CC(C)c1ccc(Nc2c(-c3ccsc3)nc3ccc(Cl)cn23)cc1	5%	-2%[46.1 µM]	14%[46.1 µM]	x	x	x
CC(C)Sc1nc2c(c(=O)n(C)c(=O)n2C)n1Cc1ccc(Cl)cc1	u	-8%	-24%	3	10µM*	-9
CC(C)CCN(C(=S)Nc1cccc(F)c1)C(C)c1cccs1 (configuration not stated)	13%	x	x	8	u	4
Cc1cc(NC(=O)c2cccs2)ncc1NC(=O)c1cccc(F)c1	69%	-6%	2%	42*	-15%	66*
Cc1ccc(-c2nnc(-c3ccccc3Br)o2)cc1	-17%	u	u	38*	-1%	x
N#CCSc1ccccc1NC(=O)COC(=O)Cc1c[nH]c2ccccc12	1%	x	x	x	-1%	x
Cc1ccc(/C(N)=N/OC(=O)CCC2CCCCC2)cc1	44%	u	-3%	14*	19%	38
SMILES	FMDV inh	Marburg entry inh	LASV entry inh	Cycloheximide cs	HCV inhibitor	Shiga inhibitor
CCC(CC)C(=O)Nc1ccc(C(=O)c2ccccc2)cc1	57%	3%	10%	18*	34%	50*
CC[C@@]1(c2ccccc2OC)ON(c2ccccc2C(F)(F)F)C1=O	32µM*	x	x	x	u	x
Cc1cccc(N=Nc2c(O)[nH]c3ccc(Br)cc23)c1	37%	5%[46.1 µM]	6%[46.1 µM]	39*	-18%	31*
O=C(Cn1c(C(=O)NCC2CCCO2)cc2sccc21)c1ccccc1 (configuration not stated)	-7%	17%	3%	-4	-2%	-1
O=C(C1CCCN(S(=O)(=O)c2ccccc2)C1)N1CCCCCC1 (configuration not stated)	-25%	u	u	-3	12%	3
Cc1ccc(/C=N/c2sc3c(c2C(N)=O)CCCC3)o1	69%	x	x	37*	-17%	60*
COc1ccc(-n2c(Cc3cccn3C)nnc2SCC(=O)Nc2cccc(F)c2)cc1	-6%	-24%	6%	15	-25%	11
CCOC(=O)N1CCN(C(=O)CSc2ncccn2)CC1	1%	-1%	10%	1	20%	-8
COc1ccc(N(C)S(=O)(=O)c2ccc(C)cc2)c([N+](=O)[O-])c1	-17%	6%[46.1 µM]	13µM*	-11	-7%	3
O=C(C=C1SCCS1)/C=C/c1ccco1	u	u	11µM*	37*	29%	71*
COc1ccc(NC(=O)Cn2c(=O)c3ccccc3n3nncc23)c(OC)c1	-12%	9%[46.1 µM]	21%[46.1 µM]	x	x	x
COc1ccccc1OCCSc1nnc(C)n1-c1ccccc1	17%	-12%[46.1 µM]	-6%	1	20%	-13
S=C(NCCN(C1CCCCC1)C1CCCC1)Nc1cccc(Cl)c1	-16%	u	u	-6	13µM*	-12
O=C(COC(=O)c1cn(-c2ccccc2)nc1-c1cccs1)NC1CC1	u	-4%	-13%	1	u	-10
Cc1ccc(C(=O)N2CCC(Cc3ccccc3)CC2)cc1[N+](=O)[O-]	u	u	-18%	-6	-26%	-14
CC1=NN(c2cccc(C(=O)O)c2)C(=O)/C1=C\C=C\c1ccco1	-20%	u	-4%	86*	10%	126*
CCOC(=O)NN=C1C[C@@H](O)[C@@H](O)[C@@H]2[C@H]3C(=O)N(C4CCCCC4)C(=O)[C@@H]3CC[C@H]12	x	20%[14.2 µM]	u	x	x	x
O=C(Nc1nc2ccccc2[nH]1)C12CC3CC(CC(C3)C1)C2	u	u	u	40*	-3%	63
COc1ccc(C2c3[nH]c4ccccc4c3CCN2CCCn2cccn2)c(C)c1C (configuration not stated)	u	u	-21%	0	u	-25
CC(C)(C)c1csc(NC(=O)Nc2ccccc2)n1	-34%	u	u	51*	-23%	72*
CCCS(=O)(=O)NC(=O)C1(C)CCCN(C(=O)c2ccc(C(=O)OC)cc2)C1 (configuration not stated)	-14%	x	x	x	x	x
Cc1ccsc1C(=O)Nc1nnc(-c2ccco2)o1	18%	-13%	-3%	18*	-13%	14
CCCn1c(CCC(=O)Nc2ccc(OCC)cc2)nc2cccnc21	15%	-1%[46.1 µM]	0%[46.1 µM]	x	x	x
COc1ccc(CN2CCN(C(=O)Cn3ncn4cccc4c3=O)CC2)c(OC)c1OC	u	x	x	-3	u	3

Screening results: PubChem BioAssay, National Center for Advancing Translational Sciences (NCATS)
